# Source: PubChem
# dFosB act: activators of mouse delta FosB homodimer | P13346 | purified delta FosB, TAMRA-CDK5 oligo fluorescence polarization; percent of positive-control signal above neutral wells | activation, % at 25 µM | 340,000 tested, 0.99% active | AID 493131;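 active means mean activation above about 17%, with every replicate also reaching it, limit read from the data, passing the limit was not always enough; inconclusive means only one of the two conditions met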
# Target sequence (P13346 whole entry, looked up): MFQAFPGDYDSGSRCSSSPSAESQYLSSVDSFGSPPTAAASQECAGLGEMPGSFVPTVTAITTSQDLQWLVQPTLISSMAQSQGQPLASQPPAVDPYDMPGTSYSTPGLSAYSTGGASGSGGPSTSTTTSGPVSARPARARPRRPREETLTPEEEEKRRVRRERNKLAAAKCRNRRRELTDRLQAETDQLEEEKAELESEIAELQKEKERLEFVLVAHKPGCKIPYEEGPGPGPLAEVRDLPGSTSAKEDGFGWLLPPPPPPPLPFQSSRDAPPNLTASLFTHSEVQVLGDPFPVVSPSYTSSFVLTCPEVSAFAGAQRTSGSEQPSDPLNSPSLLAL
# UBC13 polyUb: blocks human UBC13 polyubiquitin chain formation | P61088 | TR-FRET | inhibition, % at 20 µM | 330,000 tested, 0.47% active; in the data active means inhibition above about 45%, passing the limit was not always enough; inconclusive means no clear call, values can overlap the other calls
# CR mimetic SO: lowers age-related superoxide in aged yeast cells; S. cerevisiae aged cells, superoxide DHE fluorescence; hits give low values; superoxide response (% of plate mean), % at 10 µM; 330,000 tested, 0.18% active;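 active means superoxide response under a set limit, about three screen SD below normal, cut at about 65% in these data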;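 further: yeast aged for seven days with compound at 30 °C before DHE staining; 100% = average MFI of all compound-treated wells on the plate with controls excluded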
# GRIN3A LBD mod: NR3A (human) ligand-binding domain modulation | NR3A LBD differential scanning fluorimetry, Tm shift; 0% = protein alone, 100% = glycine-bound protein | Tm shift relative to glycine control, % at 25 µM | 340,000 tested, 2.5% active;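 active means melting temperature shift of at least 10% of the positive control shift, at one fixed dose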
# NALP1 inh: blocks the NALP1 inflammasome reconstituted in yeast | S. cerevisiae NALP1/ASC/caspase-1 growth, X-gal OD620, 72 h | inhibition, % at 10 µM | 280,000 tested, 0.61% active | AID 2071; in the data active means inhibition mostly above about 24%, no sharp cut-off; inactive means mostly below about 32%
# Active calls of the source: *; u = inconclusive; x = no result shown. The list is not random: actives were taken first. Their share in the collection is about 4.3%.
SMILES,dFosB act,UBC13 polyUb,CR mimetic SO,GRIN3A LBD mod,NALP1 inh
C[C@@H](C(=O)NCCc1ccccc1)N1C(=O)N2CCc3c([nH]c4ccccc34)[C@@]2(C)C1=O,-9.2,6.4,102.7,-2.4,-1.5
CCCCN(Cc1cc2cc(OC)ccc2[nH]c1=O)C(=O)c1ccccn1,0.0,-5.3,106.0,12.5*,30.5
CCc1ccc(CCC(=O)Nc2ccc(OC)cc2)o1,0.9,5.3,109.6,32.5*,-50.3
CCN(CC)C(=O)Cn1cc(S(=O)(=O)CC(=O)NCCc2ccccc2)c2ccccc21,-3.5,-0.1,95.1,14.8*,9.5
Cc1ccc(-n2c(=O)c3ccc(C(=O)NCc4ccco4)cc3n(Cc3ccccc3C#N)c2=O)cc1,8.5,-2.2,97.0,1.7,20.6
Cc1nc2cc(NC(=O)c3ccc([N+](=O)[O-])s3)ccc2s1,-3.0,-10.4,100.0,24.2*,13.0
COc1cc(/C=N/Nc2ccc(C(=O)O)cc2)cc(OC)c1OC,-8.2,-8.8,106.6,-3.5,-30.0
CCN(CC(=O)Nc1cccc(OC)c1)C(=O)c1cnc(Cl)c(Cl)c1,5.2,-5.3,84.8,-0.3,16.8
CCOC(=O)c1ccc(NC(=O)Nc2ccc(OC)c(OC)c2)cc1,2.0,-4.8,101.6,16.1*,9.1
CC(=O)c1cccc(NC(=O)CCS(=O)(=O)c2cc3c(cc2C)NC(=O)CO3)c1,-11.9,-3.5,91.0,52.7*,9.2
CCCn1c(N)c(N2CCCCC2)c(=O)n(CC(=O)Nc2ccccc2C)c1=O,-0.9,-1.0,87.2,-0.6,37.0*
COc1cccc(-c2csc(NC(=O)C3CC3)n2)c1,-5.7,2.6,98.8,19.8*,-15.5
COc1ccc(NC(=O)CN2C(=O)NC(C)(C3CC3)C2=O)cc1S(=O)(=O)N1CCOCC1 (stereo unspecified),-10.3,-3.7,138.7,-2.9,x
NC(=O)c1ccsc1NC(=O)COC(=O)Cc1cccc2ccccc12,-6.7,20.1,97.3,23.8*,16.6
Cc1ccc(-c2cc(C(=O)NC3=NCCS3)c3ccccc3n2)cc1C,12.8,x,95.9,-1.9,25.7
CCOc1ccc(Cl)cc1S(=O)(=O)N1CCC(C(=O)N2CCCC2)CC1,-5.8,-0.6,97.4,0.2,-3.7
COc1ccc(NC(=O)c2cccc(OS(=O)(=O)N(C)C)c2)cc1,-7.8,11.1,72.5,11.7*,13.9
COc1ccc(C(=O)Nc2cc3c4c(c2)CC(=O)N4CCC3)cc1,-8.0,0.4,91.8,0.3,x
Cc1c(C(=O)N2CCCCCC2)c(S(=O)(=O)NCc2ccccc2Cl)c(C)n1C,-8.2,1.6,86.6,-1.2,8.3
CC(C)CC1NC(=O)C(CC(C)C)N(CO)C1=O (stereo unspecified),-0.3,x,x,1.6,x
O=C(O)c1ccccc1SC1CC(=O)N(c2ccccc2)C1=O (stereo unspecified),-6.7,-4.3,112.5,-5.4,56.9*
COc1cc([N+](=O)[O-])c(N2CCOCC2)c([N+](=O)[O-])c1OC,-2.6,15.3,114.7,3.5,41.5*
COc1ccc(Cl)cc1C(=O)Nc1ccc(NC(=O)c2ccco2)cc1,-2.2,4.1,110.4,17.5*,15.4
CC1=Nc2ccccc2N=C(NC(=O)CN2CCN(c3ccc(F)cc3)CC2)C1c1ccccc1 (stereo unspecified),-1.1,-5.1,97.9,-2.1,x
CC1CCCCN1C(=O)CCNC(=O)Cn1cnc2ccccc2c1=O (stereo unspecified),3.0,-0.8,102.4,-0.2,12.1
SMILES,dFosB act,UBC13 polyUb,CR mimetic SO,GRIN3A LBD mod,NALP1 inh
O=C1CS(=O)(=O)c2ccccc2N1,2.6,-4.6,97.2,0.9,11.4
CCN(CC)CCNC(=S)Nc1ccc2nc(N3CCN(CC)CC3)cc(C)c2c1,18.4*,8.7,89.8,1.2,9.4
O=S(=O)(Nc1ccc(-c2nc3cccnc3s2)cc1)c1cc(F)ccc1F,-10.4,0.1,94.5,-0.5,-9.0
C#CCNS(=O)(=O)c1ccc(F)cc1Br,-9.8,x,x,-0.2,x
CCCOC(=O)c1ccc(Oc2cn[nH]c2-c2ccc(OC)cc2O)cc1,-5.0,11.8,95.5,17.4*,-4.4
O=C(N/N=C/c1cn(-c2ccccc2)nc1-c1cc2ccccc2o1)c1ccccc1Br,14.0,0.9,125.1,4.6,x
CCOc1ncccc1C(=O)Nc1ccc2c(c1)OCCCO2,-1.9,2.0,x,0.2,x
COC(=O)C1CCN(C(=O)COC(=O)c2oc3ccccc3c2C)CC1,-1.6,-8.5,105.7,16.8*,x
